System: Vero E6 infected with SARS-CoV-2
Assay: inhibition of SARS-CoV-2 cytopathic effect; higher = more antiviral protection, active = above 15
Details: 48 h

Measured: inhibition of SARS-CoV-2 cytopathic effect

CC1(C)S[C@@H]2[C@H](NC(=O)[C@H](N)c3ccc(O)cc3)C(=O)N2[C@H]1C(=O)O [amoxicillin]
inactive: 1 nM -2.41% | 8.33 nM -1% | 100 nM -0.76% | 833.33 nM -0.16% | 10000 nM -2.88%

CCCCCCCC/C=C\CCCCCCCC(=O)NCCO [oleoylethanolamide]
inactive: 1 nM 1.05% | 8.33 nM -0.89% | 100 nM -0.87% | 833.33 nM 0.17% | 10000 nM -4.33%

CN1CCN(CCOc2cc(OC3CCOCC3)c3c(Nc4c(Cl)ccc5c4OCO5)ncnc3c2)CC1 [saracatinib]
inactive: 1 nM 0.37% | 8.33 nM -0.91% | 100 nM 0.04% | 833.33 nM -7% | 10000 nM -12.3%

CCN(CC)CCNc1ccc(CO)c2sc3ccccc3c(=O)c12 [hycanthone]
inactive: 1 nM -3.88% | 8.33 nM -2.41% | 100 nM -0.96% | 833.33 nM -2.51% | 10000 nM 0.99%

C[C@H](N)C(=O)O [L-alanine]
inactive: 1 nM 1.06% | 8.33 nM -0.48% | 100 nM 0.43% | 833.33 nM -0.48% | 10000 nM -4.52%

Oc1cc(O)c2c(c1)O[C@H](c1ccc(O)c(O)c1)[C@H](O)[C@H]2c1c(O)cc(O)c2c1O[C@H](c1ccc(O)c(O)c1)[C@H](O)C2 [procyanidin-B-2]
inactive: 1 nM 2.26% | 8.33 nM 3.77% | 100 nM 2.22% | 833.33 nM 2.06% | 10000 nM -0.73%

OC1(c2ccc(Cl)c(C(F)(F)F)c2)CCN(CCCC(c2ccc(F)cc2)c2ccc(F)cc2)CC1 [penfluridol]
inactive: 1 nM -1.2% | 8.33 nM 2.8% | 100 nM 1.5% | 833.33 nM -2.41%
active: 10000 nM 33.9%

COC(=O)C1=C(C)NC(C)=C(C(=O)NCCCN2CCC(c3ccccc3)(c3ccccc3)CC2)C1c1ccc([N+](=O)[O-])cc1 (stereo not given)
active: 10000 nM 48.8%
inactive: 1 nM 1.77% | 8.33 nM 1.95% | 100 nM 0.45% | 833.33 nM 0.78%

CCC(=O)O[C@H]1[C@H](O[C@@H]2[C@@H](C)[C@H](O[C@H]3C[C@@](C)(OC)[C@@H](O)[C@H](C)O3)[C@@H](C)C(=O)O[C@H](CC)[C@@](C)(O)[C@H](O)[C@@H](C)C(=O)[C@H](C)C[C@@]2(C)O)O[C@H](C)C[C@@H]1N(C)C [erythromycin-estolate]
inactive: 1 nM -0.2% | 8.33 nM 1.07% | 100 nM 2.51% | 833.33 nM 2.85% | 10000 nM -0.99%

Nc1ncnc2c1c(-c1ccc(Oc3ccccc3)cc1)nn2C1CCCC1
inactive: 1 nM 3.63% | 8.33 nM 1.32% | 100 nM 0.15% | 833.33 nM -0.21% | 10000 nM -13.6%

CC(=O)N(C)c1cccc(-c2ccnc3c(C(=O)c4cccs4)cnn23)c1 [indiplon]
inactive: 1 nM 2.87% | 8.33 nM 0.82% | 100 nM 4.78% | 833.33 nM 4.31% | 10000 nM 0.34%

CN(C)CCC=C1c2ccccc2CCc2ccccc21 [amitriptyline]
inactive: 1 nM -2.51% | 8.33 nM -0.51% | 100 nM 5.58% | 833.33 nM 1.84% | 10000 nM -2.45%

CCN1CCCC1CNC(=O)c1cc(S(N)(=O)=O)ccc1OC (stereo not given) [sulpiride]
inactive: 1 nM 0.06% | 8.33 nM -1.14% | 100 nM 0.7% | 833.33 nM 1.07% | 10000 nM 0.685%

OCCN1CCN(CCCN2c3ccccc3Sc3ccc(C(F)(F)F)cc32)CC1 [fluphenazine]
active: 10000 nM 20.5%
inactive: 1 nM -8.05% | 8.33 nM -7.65% | 100 nM -6.69% | 833.33 nM -9.7%

CC(C)c1c2cc(-c3ccnc(N[C@H]4CC[C@H](NC5CCOCC5)CC4)n3)ccc2nn1C
inactive: 1 nM -0.19% | 8.33 nM -1.61% | 100 nM -2.09% | 833.33 nM -20.8% | 10000 nM -0.88%

CC(=O)c1ccc(NS(C)(=O)=O)c(Oc2ccc(F)cc2F)c1
inactive: 1 nM 4.46% | 8.33 nM 0.47% | 100 nM 0.56% | 833.33 nM 1.88% | 10000 nM 2.13%

C[S+]([O-])c1ccc(-c2nc(-c3ccc(F)cc3)c(-c3ccncc3)[nH]2)cc1 (stereo not given)
inactive: 1 nM -0.95% | 8.33 nM 1.29% | 100 nM -1.08% | 833.33 nM -1.33% | 10000 nM 4.9%

Cc1[nH]cnc1CN1CCc2c(c3ccccc3n2C)C1=O [alosetron]
inactive: 1 nM -0.13% | 8.33 nM -3.23% | 100 nM -3.51% | 833.33 nM -1.58% | 10000 nM -2.24%

Source: the supplement of paper PMC13380429
